The structures appear in SMILES notation. Unmarked numbers belong to inactive results.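 The calls were made as follows: active = viability increase at or above a cutoff of the median across tested compounds plus 3 SD (cut at about 8.5% in these data, passing the limit was not always enough); inconclusive = some gains above the cutoff, reason not given; inactive = the rest.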

The experiment can be described thus: viability gain of MRP-1-high H69AR cells under doxorubicin, pilot screen, MRP-1 activator project, CellTiter-Glo, duplicate (AID 807).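 Also: compound pretreatment 18-22 h then 72 h combined with doxorubicin; 0% = doxorubicin alone and 100% = vehicle without doxorubicin.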 The following applies: H69AR viability with doxorubicin, CellTiter-Glo luminescence; at 10 µM; hits give high values. On the technique in general: In ATP-based viability assays light output follows the ATP content of the culture.
As to `Cc1noc(C)c1S(=O)(=O)N1CCC(C(=O)N2CCC(N3CCCCC3)CC2)CC1`, the viability increase is 0.18%.

`COc1ccc(CNc2nc3c(c(=O)[nH]c(=O)n3C)n2Cc2ccccc2C)cc1`: the viability increase was -4.3%.

For the compound `Cc1ccc(-c2nc(-c3ccccc3)no2)c(Cl)c1`, the viability increase is -4.72%. In the case of `Cc1nnc(Sc2nc3c(c(=O)[nH]c(=O)n3C)n2Cc2ccccc2Cl)s1`, the viability increase was -2.89%. The result for `COc1ccc(N2C(=O)CC(c3ccc(OC(C)C)cc3)C2=O)cc1` (stereo unspecified) reads 1.46%; that for `Cc1ccc(-n2nnc3c(=O)n(CC(=O)OCc4ccccc4)cnc32)cc1`, -2.06%; that for `Cc1cc(Oc2ccccc2)nc2ccc(O)cc12`, -5.89%. Regarding `Cc1ccc(C(=O)N2CCN(c3ccccc3)CC2)cc1C`, the viability increase was 0.84%. The result for `CC(=O)N1CCN(CCN=CC2=C(O)CC(c3cccs3)CC2=O)CC1` (stereo unspecified) reads -0.76%; that for `Cc1cc(C)cc(OCCCCCNCCO)c1`, -3.03%; that for `Cc1ccnc(SCCn2c(N3CCC(C)CC3)nc3c2c(=O)[nH]c(=O)n3C)n1`, -2.18%. Take `CN(CCCNC(=O)C1CCC(=O)N1Cc1ccc(F)cc1)c1ccccc1` (stereo unspecified): the viability increase is -1.51%.

With `COC(=O)Nc1c(C(=O)OC)cc(OC)c(OC)c1OC`, the viability increase was -2.87%. For the compound `CCCn1c(C(C)NC(C)=O)nc2ccccc21` (stereo unspecified), the viability increase was -1.47%.

In the case of `CCC1CCCCN1Cc1ccc(OC)c(OC)c1` (stereo unspecified), the viability increase is -2.09%. To `CCOC(=O)N1CCN(CC(=O)Nc2ccc(C)cc2)CC1` belongs -3.03%.

(Values after PubChem BioAssay.)
